Reference: PubChem BioAssay (Tox21)
Records with an inconclusive call do not appear. Where a call stands in place of a potency, no number is given. Activity calls are given as the source filed them. Calls come from the whole dose curve; as a rule, active = well fitted cell-killing curve with a large enough effect in the repeat runs; inconclusive = weak or mixed curves, or effect the other way; inactive = flat fitted curve, though single readings scatter.

Test: qHTS RealTime-Glo MT Cell Viability Assay in HEK293 cells - 0 hour (AID 1224880); note: top concentration of the series differs between compounds; nearly all actives have a fitted effect of over 45% in size
Settings: RealTime-Glo luminescence; series mostly up to 76.8 µM
Description: U.S. Tox21 Program National Center for Advancing Translational Sciences [NCATS] NIH Chemical Genomics Center [NCGC] U.S. Environmental Protection Agency [EPA] National Institutes of Environmental Health Sciences [NIEHS] National Toxicology Program [NTP] U.S. Food and Drug Administration [FDA] Tox21 Assay Overview: Measure of cell viability is critical in the cell-base assay. Analysis of cell viability is necessary for the characterization of cell responses to cytotoxic drugs and environmental stress. A RealTime-Glo MT Cell Viability Assay to monitor cell viability in real time of continues cell culture during 40 hours of compound treatment was used to screen Tox21 10K library compounds in Hek293 cells. The RealTime-Glo MT Cell Viability Assay is a nonlytic, homogeneous, bioluminescent method to measure cell viability in real time using a simple, plate-based method. The assay involves adding NanoLuc luciferase and a cell-permeant prosubstrate to cells in culture. Viable cells reduce the proprietary prosubstrate to generate a substrate for NanoLuc luciferase. This substrate diffuses from cells into the surrounding culture medium, where it is rapidly used by the NanoLuc Enzyme to produce a luminescent signal. The signal correlates with the number of viable cells, making the assay well suited for cytotoxicity studies.
Tox21 Assay Protocol Summary: The mixture of Hek293 cell suspension and reagents were dispensed at 600cells/6 ul/well in 1536-well tissue culture treated black solid bottom plates using a Multidrop dispenser. After the assay plates were incubated at a 37 C/5% CO2 incubator for 5 hours, 23 nL of compounds dissolved in DMSO, positive and negative controls was transferred to the assay plate by a pintool work station. The plates were incubated at 37 C for 40 hours. The luminescence intensity were measured at 0h, 8h, 16h, 24h, 32h and 40h time points using ViewLux plate reader during compound treatment.

SMILES	Potency
COc1ccc(C(CN(C)C)C2(O)CCCCC2)cc1 (stereo not given)	inactive
Nn1cnnc1	inactive
CCN(N=O)C(N)=O	inactive
NNC(=S)NN	inactive
CCCCCc1cc(O)cc(O)c1	inactive
CCCCC(CC)COC(=O)Cl (stereo not given)	inactive
COP(=S)(OC)Oc1ccc([N+](=O)[O-])cc1	inactive
COc1ccc(C=O)cc1	inactive
C[C@]12CCC(=O)C(O)=C1CC[C@@H]1[C@@H]2CC[C@]2(C)C(=O)CC[C@@H]12	inactive
COP(=S)(OC)Oc1cc(Cl)c(Cl)cc1Cl	inactive
Nc1cccnc1	inactive
CCCCN(CC)c1c([N+](=O)[O-])cc(C(F)(F)F)cc1[N+](=O)[O-]	inactive
CCCCCCCCC(=O)NCc1ccc(O)c(OC)c1	inactive
C=C(C)C(=O)OCC1CO1 (stereo not given)	inactive
O=P(Oc1ccccc1)(Oc1ccccc1)Oc1ccccc1	inactive
Oc1cc(Cl)c(Cl)cc1Cl	inactive
O=C(NC(=O)c1c(F)cccc1F)Nc1ccc(Cl)cc1	inactive
Nc1c(Cl)cc([N+](=O)[O-])cc1Cl	inactive
Oc1cc(Cl)ccc1Cl	inactive
CNC(=O)Oc1cccc2c1OC(C)(C)O2	inactive

SMILES	Potency
O=C(CCl)c1ccccc1	inactive
CCN(CC)C(=O)/C(Cl)=C(\C)OP(=O)(OC)OC	inactive
Cc1ccc(OP(=O)(Oc2ccc(C)cc2)Oc2ccc(C)cc2)cc1	inactive
N[C@@H](Cc1ccc(N(CCCl)CCCl)cc1)C(=O)O	inactive
c1ccc(N=Nc2ccccc2)cc1	inactive
CCOC(=O)C(C)OC(=O)c1cc(Oc2ccc(C(F)(F)F)cc2Cl)ccc1[N+](=O)[O-] (stereo not given)	inactive
S=C1NCCN1	inactive
CNC(=O)N(C)c1nnc(C(C)(C)C)s1	inactive
CCCCOCCOP(=O)(OCCOCCCC)OCCOCCCC	inactive
Oc1c(Cl)c(Cl)c(Cl)c(Cl)c1Cl	inactive
O=S(=O)(Oc1ccc(Cl)cc1)c1ccc(Cl)cc1	inactive
CCCCCCCCCCCOC(=O)c1ccccc1C(=O)OCCCCCCCCCCC	inactive
CCC(C)c1ccc(O)cc1 (stereo not given)	inactive
Brc1ccc(Oc2cc(Br)c(Br)cc2Br)c(Br)c1	inactive
C[C@]12CCC(=O)C[C@@H]1CC[C@@H]1[C@@H]2CC[C@]2(C)[C@@H](O)CC[C@@H]12	inactive
OCC(O)CO	inactive
CN(C)C(=O)Nc1ccc(Cl)cc1	inactive
CC(C)(C)c1ccccc1O	inactive
CCN(CC)N=O	inactive
CCOC(=S)S	inactive
